Measured values reported in article PMC4336329 (PLoS ONE, 2015).
Out of some 310,000 compounds screened, about 14,000 (4.5%) showed an effect of 50% or more. The effect is printed as a negative number. The full list was thinned out, with strong results kept by preference.

molecular target: human ether-à-go-go-related gene (hERG) potassium channel (human, UniProt Q12809); experiment: primary screen, population patch clamp on CHO cells stably expressing hERG; higher = less effect of the substance
Sequence (Q12809 whole entry, looked up): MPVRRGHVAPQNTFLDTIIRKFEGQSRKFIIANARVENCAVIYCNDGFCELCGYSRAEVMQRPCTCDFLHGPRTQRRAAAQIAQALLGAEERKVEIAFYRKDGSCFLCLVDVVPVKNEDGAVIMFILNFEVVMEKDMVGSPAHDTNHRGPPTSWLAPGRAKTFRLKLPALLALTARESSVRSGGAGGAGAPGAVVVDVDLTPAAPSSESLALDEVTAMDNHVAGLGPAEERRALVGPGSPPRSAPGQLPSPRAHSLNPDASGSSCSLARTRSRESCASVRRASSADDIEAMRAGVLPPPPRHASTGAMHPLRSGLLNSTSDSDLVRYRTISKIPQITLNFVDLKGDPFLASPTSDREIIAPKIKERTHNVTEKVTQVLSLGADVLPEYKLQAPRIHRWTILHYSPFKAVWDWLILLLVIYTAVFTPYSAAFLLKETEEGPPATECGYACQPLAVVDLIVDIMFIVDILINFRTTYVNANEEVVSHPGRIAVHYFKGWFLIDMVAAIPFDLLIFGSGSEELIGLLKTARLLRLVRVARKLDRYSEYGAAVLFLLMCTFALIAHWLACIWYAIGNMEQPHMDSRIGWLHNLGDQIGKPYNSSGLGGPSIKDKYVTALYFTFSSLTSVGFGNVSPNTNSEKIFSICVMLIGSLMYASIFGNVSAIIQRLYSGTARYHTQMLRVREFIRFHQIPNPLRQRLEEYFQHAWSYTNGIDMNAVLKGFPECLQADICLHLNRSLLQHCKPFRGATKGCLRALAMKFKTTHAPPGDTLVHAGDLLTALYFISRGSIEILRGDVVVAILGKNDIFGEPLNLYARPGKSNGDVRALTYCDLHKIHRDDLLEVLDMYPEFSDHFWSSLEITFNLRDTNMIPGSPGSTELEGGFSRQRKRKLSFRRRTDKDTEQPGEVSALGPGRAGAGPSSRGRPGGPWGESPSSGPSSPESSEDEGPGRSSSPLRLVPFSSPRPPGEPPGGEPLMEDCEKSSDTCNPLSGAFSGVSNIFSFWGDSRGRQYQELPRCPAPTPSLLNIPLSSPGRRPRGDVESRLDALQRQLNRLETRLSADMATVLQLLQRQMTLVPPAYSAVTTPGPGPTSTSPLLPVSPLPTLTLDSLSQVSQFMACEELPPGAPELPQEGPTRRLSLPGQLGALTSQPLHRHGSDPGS
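Note: peak tail current of the secondary pulse compared with the same well before compound.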

Compound	hERG current change (%, negative = inhibition) at 10uM
Cc1cc2c(cc1S(=O)(=O)N(C)C1CCCCC1)OCC(=O)N2	7.2%
CCOc1ccc(NC(=O)c2ccc(N3CC4CC(C3)c3cccc(=O)n3C4)c(N)c2)cc1 (stereo not shown)	-21.7%
CC(C)(C)NS(=O)(=O)c1cc2c3c(c1)CCN3C(=O)CC2	17.4%
O=C(CSc1nnc(NC(=O)c2c(F)cccc2F)s1)NC1CC1	21.9%
COc1ccc(NC(=O)CN(c2ccccc2F)S(=O)(=O)c2ccc(C)cc2)cc1	10.6%
O=C(/C=C/c1cccc([N+](=O)[O-])c1)N1CCOCC1	-3.86%
CCOC(=O)c1cnc2c(cnn2C)c1NCCC#N	-7.43%
CCN(CC)Cc1c(O)ccc2occ(C(=O)c3ccccc3)c12	-72.6%
COc1ccc(S(=O)(=O)Cc2ccc(C(=O)N3CCN(Cc4ccccc4)CC3)o2)cc1	-33.1%
CC(CN1CCN(c2ccccc2)CC1)c1ccccc1 (stereo not shown)	-25.5%
Cc1ncc(CN2CCC(n3nccc3NC(=O)c3ccccc3)CC2)s1	-19%
CCc1ccc2nc(Nc3nc(COC)cc(=O)[nH]3)nc(C)c2c1	-73.3%
CC1CCN(CC(O)COCCC23CC4CC(CC(C4)C2)C3)CC1.Cl (stereo not shown)	-51.5%
COc1ccccc1N1CCN(CCCNC(=O)Nc2ccccc2C)CC1	-33.7%
Cc1c(Cc2ccccc2)c(=O)oc2c(C)c(OCc3nn[nH]n3)ccc12	11.3%
Cc1cc(-c2csc3ncnc(N4CCN(C)CC4)c23)cc(C)c1C	-65.2%
CCC(=O)Nc1ccc(N2CCN(C(=O)c3ccccc3C)CC2)cc1	0.168%
c1ccc2c(Nc3ccc(N4CCOCC4)cc3)nc(N3CCOCC3)nc2c1	-48.5%
CCc1nnc(NC(=O)CSc2ncc(-c3ccccc3)[nH]2)s1	2.52%
Cn1c(SCC(=O)N/N=C/c2ccc(O)c(O)c2)nc2ccccc21	4.68%
Cn1cccc1CC(=O)NNC(=O)Nc1cccc(Cl)c1	18.9%
CCOC(=O)N1CCN(C(=O)c2ccc(SC)cc2OC)CC1	-2.46%
N#Cc1c(NCCCO)nc(NCc2ccccc2)c2c1CCN(Cc1ccccc1)C2	-43.4%

Compound	hERG current change (%, negative = inhibition) at 10uM
COC(=O)c1ccc(Oc2cc(C)nc(Cl)n2)cc1	13.9%
COc1cc2ncc(S(=O)(=O)c3ccccc3)c(N3CCC4(CC3)OCCO4)c2cc1OC	-80.8%
Cc1ccc(-n2cc(CNC(C)c3cnn(C)c3)c(-c3ccc(F)cc3)n2)cc1 (stereo not shown)	-40%
Cc1ccc(C(c2nnnn2Cc2ccccc2)N2CCN(Cc3ccccc3)CC2)cc1 (stereo not shown)	-79%
O=C(c1ccco1)N1CCN(S(=O)(=O)c2cccc([N+](=O)[O-])c2)CC1	-20.7%
Cc1ccc(CNS(=O)(=O)c2cc(F)ccc2CN2C(=O)c3cccnc3C2=O)o1	-9.97%
Cc1c(NC(=O)CSc2n[nH]c(=O)n2-c2ccccc2)c(=O)n(-c2ccccc2)n1C	16.9%
O=c1[nH]c(=S)n(C2CC2)c(O)c1C=Nc1cccc(C(F)(F)F)c1	12.8%
CN(C)C1=NC[C@H](Cc2ccccc2)N1CC1CCCCC1	-14.6%
C=CCc1ccccc1OCC(O)CN1CCN(Cc2ccc3c(c2)OCO3)CC1 (stereo not shown)	-91%
O=C(NCC1CC1)c1ccc(Oc2cc(Cl)cc(Cl)c2)o1	-33.7%
O=C(c1ccco1)N1CCN(CC(=O)N2CCCc3c2c(=O)oc2ccc(O)cc32)CC1	-5.14%
COC(CNC(=O)C1CCC(CNS(=O)(=O)c2c(C)cc(C)cc2C)CC1)OC (stereo not shown)	-26%
Cc1ccccc1NC(=O)NCC1CCN(C(=O)OC(C)(C)C)CC1	-19.6%
Cc1cccc(NC(=O)COC(=O)c2ccc([N+](=O)[O-])o2)c1C	8.7%
COc1ccc(OC)c(C2C(C(C)=O)=C(O)C(=O)N2CCN2CCOCC2)c1 (stereo not shown)	-6.92%
CCOC(=O)N1CCN(C(=O)/C(=C/c2cccc3ccccc23)NC(=O)c2ccc(OC)c(OC)c2)CC1	-3.14%
O=C1N(Cc2ccccc2F)c2ccccc2C12OCCCO2	10.9%
CCN(Cc1ccccc1)c1ccc(/C=N/NS(=O)(=O)c2cccc([N+](=O)[O-])c2)cc1	10.3%
CCCCc1ccc(NC(=S)NCCN2CCOCC2)cc1	-39%
COc1ccc(OC)c2nc(-c3cccnc3)ccc12	10.2%
CCOC(=O)N1CCC(NC(=O)Cc2ccccc2)CC1	15.6%
O=C1CCCc2c1nc(-c1ccco1)n2O	12.1%

Compound	hERG current change (%, negative = inhibition) at 10uM
CN(c1ccccc1)S(=O)(=O)c1ccc(C(=O)NCC(c2ccco2)N2CCCCC2)cc1 (stereo not shown)	-12.1%
OCC1(Cc2ccccc2F)CCCN(CC2CCCCC2)C1 (stereo not shown)	-37.7%
CCOC(=O)c1ccc(NC(=O)COc2ccccc2CNC2CCCC2)cc1.Cl	-78.1%
O=C(C1CC1)N(Cc1ccco1)c1nc(-c2ccccc2)cs1	-8.62%
COc1ccc(NS(=O)(=O)c2c(C)n(C)c(=O)n(C)c2=O)cc1	15.5%
Cc1cc(C(=O)Nc2nc3ccc(Cl)cc3s2)nn1C	5.89%
Cc1ccc(C(=O)/C=C/c2ccc(-c3ccccc3[N+](=O)[O-])o2)cc1	12.5%
COc1ccc(N2CCN(C(=O)CCC(=O)N3CCOc4ccc(Cl)cc43)CC2)cc1	-52.8%
O=C(NCCCN1CCOCC1)c1cccc(S(=O)(=O)N2CCOCC2)c1	8.97%
Cc1ccc(-c2noc(CSc3nnc(-c4ccncc4)n3-c3ccc(F)cc3)n2)cc1	-10.3%
C=CCn1c(SCc2cccc(F)c2)nc2cc(C(=O)N3CCC(C(N)=O)CC3)ccc2c1=O	-34.7%
Cc1ccccc1C(=O)Nc1ccnn1C1CCN(Cc2ccccn2)CC1	-33.9%
CC1CCN(S(=O)(=O)c2ccc3c(c2)N(CC(=O)NCCCN2C(C)CCCC2C)C(=O)CO3)CC1 (stereo not shown)	17.3%
CC(C)N(CCNCC(O)COc1ccc(C(C)(C)c2ccccc2)cc1)C(C)C.O=C(O)C(=O)O (stereo not shown)	-79%
CC(C)Sc1nc2ccccc2n2cnnc12	-6.25%
COc1cc(/C=N/NC(=O)CN2CCCCC2)ccc1OCc1ccccc1	-64.1%
O=C1NC(=O)C2(Cc3cc([N+](=O)[O-])ccc3N3CCN(C(=O)c4ccccc4)CC32)C(=O)N1 (stereo not shown)	23%
Cc1ccc(NC(=O)C(c2ccccc2)N2CCN(C(=O)c3ccco3)CC2)cc1Cl (stereo not shown)	-21.3%
COc1ccc2[nH]cc(C(=O)CN(C)CCc3ccc(OC)c(OC)c3)c2c1	-70.3%
CO/N=C/c1ccc(N2CCCC2)c([N+](=O)[O-])c1	-1.34%
O=C1c2ccccc2C(=O)N1OCc1ccccc1[N+](=O)[O-]	23.7%
Cc1cc(=O)oc2cc(OCC(=O)c3ccccc3)ccc12	10.9%
O=S1(=O)CCN(Cc2ccccc2Cl)CC1	-11.1%

Compound	hERG current change (%, negative = inhibition) at 10uM
CCN(CC(=O)NCc1ccc(Cl)cc1)C(=O)CSc1ccc(F)cc1	-71.1%
COc1cc(/C=N/Nc2ccc(F)cc2F)cc(OC)c1O	-2.17%
Cc1ccc(N2CCN(c3cc(C)nc4nc(C)nn34)CC2)c(C)c1	-72.6%
CCOC(=O)c1[nH]c(C)c(C(=O)N2CCc3ccccc32)c1C	-12.6%
CSc1ccc(CN(C)CC(=O)NCc2ccc(F)cc2)cc1	-70.1%
Cc1c(NC(=O)c2cnn3cccnc23)c(=O)n(-c2ccccc2)n1C	4.45%
COc1ccc(CN2CCN(c3ccccc3F)CC2)c(OC)c1	-75.1%
O=C(/C=C/c1ccc(F)cc1)NC(=S)Nc1ccccc1C(=O)NC1CCCCC1	2.56%
CC(C(=O)N1CCC2(CC1)OCCO2)C1Sc2ccccc2NC1=O (stereo not shown)	6.9%
CC(C)N(CCCNC(=O)c1ccc(CS(=O)(=O)c2c(Cl)cccc2Cl)o1)Cc1ccccc1	-67.7%
CCOC(=O)C1CCN(C(=O)c2cccc(S(=O)(=O)N3c4ccccc4CC3C)c2)CC1 (stereo not shown)	-35.7%
CNC(=S)N(Cc1ccc(OC)cc1)Cc1cc2cc(C)ccc2[nH]c1=O	18%
COc1ccc2nc(N3C(=O)CC(Cc4cc(C)cc(C)c4)C3=O)sc2c1 (stereo not shown)	9.23%
CCC(CO)NS(=O)(=O)c1cc(-c2nn(C)c(=O)c3ccccc23)ccc1C (stereo not shown)	-3.69%
CCOC(=O)c1[nH]c2ccc(F)cc2c1NC(=O)c1ccccc1C(=O)O	19.4%
COc1cccc(OC)c1OC(=O)/C=C/c1ccc(C)o1	6.2%
O=c1c2ccccc2nc(Cc2cccc([N+](=O)[O-])c2)n1-c1ccc(O)cc1	-35.5%
CCN(CC)S(=O)(=O)c1cc(-c2nn(C)c(=O)c3ccccc23)ccc1C	-53.5%
O=C(Nc1cccc(Cl)c1)N(CCN1CCOCC1)Cc1cccc(Cl)c1	-22.1%
COc1ccc2c(Cl)c(-c3nnc(SCC(=O)c4ccccc4)n3C)sc2c1	8.28%
COc1ccc(Br)cc1C(=O)Nc1cc(C)cc(C)c1	5.21%
Cc1ccc2c(c1)C(c1ccccc1)N(C(=O)c1ccccc1)CC(=O)N2 (stereo not shown)	-7.17%
